# KB-V1 MDR tox: qHTS assay for MDR1-selective chemotherapeutics: Primary screen using the drug-selected MDR subline cells KB-V1; KB-V1 MDR cells viability, CellTiter-Glo, 72 h; 3.4% of 400,000 active; Potency, µM (top dose mostly 46.1 µM), usual class: cytotoxic; AID 1347076, 2019; further: potency means the concentration at half of the fitted maximal effect; on the % scale 0 is the no-effect control and ±100 the full control effect; nearly all actives have a fitted effect of over 60% in size
#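 Cytotoxicity toward P-gp-expressing KB-V1 cells was determined as loss of CellTiter-Glo luminescence after 72 h at 37 degrees C. Compounds were tested in quantitative HTS format across a concentration range, with curves fitted to normalized data.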
# MCF10A rerep: A quantitative high throughput screen for small molecules that induce DNA re-replication in MCF 10a normal breast cells; Potency, µM (top dose mostly 46.1 µM), inactives show at the top dose activity, positive = re-replication, most hits filed as activators; 2.9% of 350,000 active; MCF 10A DNA re-replication, Hoechst nuclear intensity, 48 h; AID 624296, 2012; further: potency means the concentration at half of the fitted maximal effect; % of control where 0% means no effect; nearly all actives have a fitted effect of over 50% in size
# KB-3-1 cytotox: qHTS assay for MDR1-selective chemotherapeutics: Primary screen using the parental adenocarcinoma cell KB-3-1; AID 1347075, 2019; 1.4% of 400,000 active; Potency, µM (top dose mostly 46.1 µM), most hits filed as cytotoxic; KB-3-1 viability, CellTiter-Glo ATP luminescence, 72 h; further: potency means the concentration at half of the fitted maximal effect; on the % scale 0 is the no-effect control and ±100 the full control effect; nearly all actives have a fitted effect of over 60% in size
#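 Parental KB-3-1 adenocarcinoma cells in phenol-red-free DMEM with 10% FBS were pin-treated with compounds at several concentrations, incubated 72 h at 37 °C, and viability read by CellTiter-Glo luminescence; concentration-effect curves were fitted after normalization.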
# D3 ag: qHTS of D3 Dopamine Receptor Agonist: qHTS | D(3) dopamine receptor (Homo sapiens), P35462 | D3R DiscoveRx beta-arrestin cells, luminescence, 90 min | max activation, % | 0.58% of 410,000 active; in the data active means max activation above about 30%; further: 0% is about no effect
# Target sequence (P35462 whole entry, looked up): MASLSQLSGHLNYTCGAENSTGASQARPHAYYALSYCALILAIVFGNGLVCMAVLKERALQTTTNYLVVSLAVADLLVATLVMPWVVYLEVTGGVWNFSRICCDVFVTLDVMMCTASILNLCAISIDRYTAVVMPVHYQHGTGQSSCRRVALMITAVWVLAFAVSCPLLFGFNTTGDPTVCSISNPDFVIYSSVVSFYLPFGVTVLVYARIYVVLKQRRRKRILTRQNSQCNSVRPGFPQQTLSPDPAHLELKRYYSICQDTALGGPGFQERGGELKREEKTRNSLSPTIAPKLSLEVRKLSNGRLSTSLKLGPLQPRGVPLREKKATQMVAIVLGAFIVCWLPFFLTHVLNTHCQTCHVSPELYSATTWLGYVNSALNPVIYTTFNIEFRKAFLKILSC
#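 Agonist-mode cell screen: cells plated at 1500/well and incubated overnight at 37 °C, then exposed to library compounds for 90 min at 37 °C. Detection reagent was added for 30–60 min at room temperature, and luminescence was read.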
# SW480 rerep: A quantitative high throughput screen for small molecules that induce DNA re-replication in SW480 colon adenocarcinoma cells; SW480 DNA re-replication, Hoechst DNA content imaging, 48 h; Potency, µM (doses to about 46.1 µM), for the others: at the top dose re-replication activation, usual class: activators; 1.8% of 340,000 active; AID 624297, 2012; further: potency means the concentration at half of the fitted maximal effect; % of control where 0% means no effect; nearly all actives have a fitted effect of over 55% in size
#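 First, 250 cells per well were seeded. Next, compound or vehicle (23 nL) was pinned in, plates sat 48 hr at 37 C. Finally Hoechst was added for 40 min before fluorescence scanning.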
# DRD3 antagonist: qHTS of D3 Dopamine Receptor Antagonist: qHTS; 2.5% of 360,000 active; max response, negative = inhibition, %; D3R cells, DiscoveRx beta-arrestin luminescence, antagonist mode; stronger effect = lower value; D(3) dopamine receptor (Homo sapiens), P35462; AID 652054, 2013; in the data active means max response below about -50%; inconclusive means no clear call, values can overlap the other calls; further: on the % scale 0 is the no-effect control and ±100 the full control effect
#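 Cells plated overnight at 1500 cells/well, then exposed to library compounds with dopamine controls for 90 minutes at 37 degrees C. DiscoveRx reagent added for 30–60 minutes at room temperature; luminescence read, quantitative HTS format.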
# An asterisk follows results filed as active; i = inactive; ? = inconclusive; . = not tested or not shown; [ ] = remark or other dose. Compounds with a hit are over-represented: about 8.9% of the library has one in this group of screens. Unless noted, the call rests on the fitted dose curve; in most records, active means well fitted curve in the direction sought with a large enough effect; inconclusive means small, poorly fitted or top-dose-only effect, or another doubt; inactive means no such curve, though single readings can be large; an effect the other way counts as inactive or inconclusive.
SMILES,KB-V1 MDR tox,MCF10A rerep,KB-3-1 cytotox,D3 ag,SW480 rerep,DRD3 antagonist
Cc1nnc(N2C(=O)c3oc4ccccc4c(=O)c3C2c2ccc(F)cc2)s1 (stereo not drawn),i,.,i,6,.,.
C#CC1(O)CCC2C3CCC4=C(CCC(=O)C4)C3CCC21C (stereo not drawn),1.5µM*,9%,?,3,-3%,6
Fc1ccccc1N1CCN(C2CCN(Cc3c[nH]c4ccccc34)CC2)CC1,i,-2%,i,-29,-2%,-60*
Sc1oc(-c2ccccc2)cc1C=Nc1ccccc1,i,?,i,0,13µM*,-24
CC(C)Cc1nc2sc3c(NCc4ccco4)ncnc3c2c2c1COC(C)(C)C2,i,?,i,-3,0%,15
CC(C)(C)c1ccc(OCC(O)CN2CCN(c3ccccn3)CC2)cc1 (stereo not drawn),i,-6%,i,64*,-2%,0
O=C(CCl)N(c1ccc(Cl)cc1)c1c[nH]c2ccccc12,18µM*,2.6µM*,?,-5,21µM*,?
CN(C)c1ccc(C=C2SC(=S)NC2=O)cc1,i,13%,i,-4,0%,-10
CCN(CC)CCN1C(=O)C(O)=C(C(C)=O)C1c1ccccc1[N+](=O)[O-] (stereo not drawn),?,21µM*,i,13,?,8
COc1ccc(S(=O)(=O)N(CC(=O)NCCc2ccccc2)c2ccc(Cl)cc2)cc1,?,.,i,-11,.,.
CN(C)c1ccc(CNC(=O)c2ccc(Cn3c(=O)c4cccn4c4cccnc43)cc2)cc1,.,.,.,12,.,.
CCOc1ccc(OCC)c(-c2c(=O)n(OCc3ccccc3C(=O)OC)c3ccccc3[n+]2[O-])c1,3.7µM*,4%,i,5,0%,31
CCC(=O)N1CCc2cc(CNC(=O)Cc3ccc(OC)c(OC)c3)ccc21,.,.,.,-2,.,.
Cc1ccc(NC(=S)NNC(=O)c2c(Cl)c(C)nn2C)cc1,16µM*,?,i,-14,0%,-19
Cc1cc2nc(C3CCN(CC4COc5ccccc5O4)CC3)[nH]c2cc1C (stereo not drawn),i,?,?,-1,?,-50*
CCOc1ccccc1/C=N/NC(=O)c1cccc(S(=O)(=O)N2CCOCC2)c1,i,-19%,i,-19,5%[1.84 µM],-63*
O=C(CN1C(=O)CSc2ccc(S(=O)(=O)N3CCOCC3)cc21)NCCCN1CCc2ccccc2C1,i,0%,i,-11,-70%,-62*
C=CCn1c(N)c(C(=O)OC(C)(C)C)c2nc3ccccc3nc21,i,?,i,3,?,16
Cc1ccc(OCCCCN2CCCCC2)c(C)c1,i,7%,i,-6,?,6
COc1ccc(CCNC(=O)CCN2C(=O)COc3ccccc32)cc1OC,i,-2%,i,0,-3%,4
CCCCC[C@H](C)N1C[C@H](COCc2ccccc2)Oc2cc(N3CC[C@H](N(C)C)C3)ccc2S1(=O)=O,21µM*,.,?,0,.,2
COc1ccc(/C=N/Nc2nnc(C)n2N)cc1OC(C)=O,i,?,i,-10,?,-56*
CCc1ccc(C2c3c(n[nH]c3C)C(=O)N2c2ccc(C)cc2)cc1 (stereo not drawn),?,.,i,5,.,.
Cc1ccc(O)c(C=Nc2cc(C)ccc2O)c1,i,?,i,2,-3%,-6
OCC1(Cc2ccccc2Cl)CCN(C/C=C/c2ccccc2)CC1,i,29%,i,-20,?,-78*
SMILES,KB-V1 MDR tox,MCF10A rerep,KB-3-1 cytotox,D3 ag,SW480 rerep,DRD3 antagonist
O=[N+]([O-])c1ccc(/C=N/Nc2nc(N3CCCCCC3)nc(N3CCCCCC3)n2)o1,?,?,6.5µM*,0,?,-2
CCCCNC(=O)N1CCc2ccccc2C1,i,2%,i,-9,23µM*,-11
CCCCc1nn2c(=O)cc(COC(=O)C(C)Oc3ccccc3)nc2s1 (stereo not drawn),i,.,i,-7,.,.
CCSc1nc(N)c(C#N)c(-c2ccccc2Cl)c1C#N,21µM*,?,i,0,-12%,?
O=CNc1cc(-c2ccccc2)cn2c(-c3ccc(F)c(Cl)c3)cnc12,?,.,i,1,.,?
CCOc1ccc(C2C(C(N)=O)=C(C)Nc3nc(-c4ccc(OC)cc4)nn32)cc1 (stereo not drawn),i,.,i,-2,.,.
C=C1CCc2c([nH]c3ccc(OCC(C)C)cc23)C1=O,?,4.6µM*,?,-13,?,-28
Cc1ccc(C)c2[nH]c(=O)c(C(c3nnnn3C(C)(C)C)N3CC=C(c4ccc(F)cc4)CC3)cc12 (stereo not drawn),?,?,i,-1,0.16µM*,-51*
COc1cc(/C=N/N=C2/NC(=O)C(Cc3ccccc3)S2)ccc1O (stereo not drawn),?,18µM*,i,2,28%,-9
Cc1ccc(NC(=O)N2CCC(C(=O)c3ccc(F)cc3)CC2)cc1,23µM*,11%,i,-4,-2%,6
O=C(c1cccn1-c1nnc(N2CCCCC2)s1)N1CCN(c2ccccc2)CC1,i,.,i,-17,.,.
CCOC(=O)c1nn(-c2ccc(F)cc2)cc1O,i,-7%,i,1,3%,4
O=C(Nc1c(O)c2ccccc2oc1=O)c1ccccc1Cl,i,.,i,11,.,.
COc1ccccc1NC(=O)CSc1c2c(nc3ccccc13)CCC2,?,2%,i,1,-6%,-8
Cc1[nH]c2ccccc2c1CN1CCN(c2ccccn2)CC1,i,3%,i,-27,103%,-67*
Cc1cc(OCC(=O)Nc2cc(S(=O)(=O)N3CCOCC3)ccc2N2CCCC2)ccc1C(C)C,7.3µM*,11%,i,1,2%,8
Cc1cc(N/N=C/c2ccccc2O)c2ccccc2n1,?,12µM*,13µM*,-15,?,-12
CCC(=O)N1CCN(c2ccc(NC(=O)c3ccc([N+](=O)[O-])o3)cc2)CC1,?,11%,?,-6,0%,-17
CC(=O)N(NC(=O)c1ccccc1Cl)C1CC(=O)N(c2ccc(C)cc2)C1=O (stereo not drawn),i,16µM*,i,-1,18%,10
COc1ccc(NC(=O)CN2CCc3ccccc3C2)cc1,i,-2%,i,-5,0%,-80*

# Bioassay records as filed in PubChem.
